Assay results reported in the supplement of paper PMC13380429.
A number with no mark means an inactive call.

System: Vero E6 infected with SARS-CoV-2
Test: inhibition of SARS-CoV-2 cytopathic effect; higher = more antiviral protection, active = above 15
Settings: 48 h

CN1CCc2cc3c(cc2[C@H]1[C@@H]1OC(=O)c2c1ccc1c2OCO1)OCO3 [bicuculline-(+)]
inhibition of SARS-CoV-2 cytopathic effect (1 nM): 0.45%
inhibition of SARS-CoV-2 cytopathic effect (8.33 nM): 1.6%
inhibition of SARS-CoV-2 cytopathic effect (100 nM): 0.39%
inhibition of SARS-CoV-2 cytopathic effect (833.33 nM): 0.32%
inhibition of SARS-CoV-2 cytopathic effect (10000 nM): 0.5%

CC(C)(CCCCCC(O)CCCCCC(C)(C)C(=O)O)C(=O)O [bempedoic-acid]
inhibition of SARS-CoV-2 cytopathic effect (1 nM): 0.91%
inhibition of SARS-CoV-2 cytopathic effect (8.33 nM): 0.43%
inhibition of SARS-CoV-2 cytopathic effect (100 nM): 0.18%
inhibition of SARS-CoV-2 cytopathic effect (833.33 nM): 0.98%
inhibition of SARS-CoV-2 cytopathic effect (10000 nM): 1.16%

C[C@H](N)C(=O)O [L-alanine]
inhibition of SARS-CoV-2 cytopathic effect (1 nM): 1.06%
inhibition of SARS-CoV-2 cytopathic effect (8.33 nM): -0.48%
inhibition of SARS-CoV-2 cytopathic effect (100 nM): 0.43%
inhibition of SARS-CoV-2 cytopathic effect (833.33 nM): -0.48%
inhibition of SARS-CoV-2 cytopathic effect (10000 nM): -4.52%

COc1cc(Nc2ncc(F)c(Nc3ccc4c(n3)NC(=O)C(C)(C)O4)n2)cc(OC)c1OC
inhibition of SARS-CoV-2 cytopathic effect (1 nM): -3.02%
inhibition of SARS-CoV-2 cytopathic effect (8.33 nM): -0.43%
inhibition of SARS-CoV-2 cytopathic effect (100 nM): -2.04%
inhibition of SARS-CoV-2 cytopathic effect (833.33 nM): -4.61%
inhibition of SARS-CoV-2 cytopathic effect (10000 nM): -4.19%

CN(C)CCOc1cc(-c2cn[nH]c2)ccc1NC(=O)C1COc2ccccc2O1 (stereo not given)
inhibition of SARS-CoV-2 cytopathic effect (1 nM): -1.4%
inhibition of SARS-CoV-2 cytopathic effect (8.33 nM): 1.35%
inhibition of SARS-CoV-2 cytopathic effect (100 nM): 0.53%
inhibition of SARS-CoV-2 cytopathic effect (833.33 nM): -5.69%
inhibition of SARS-CoV-2 cytopathic effect (10000 nM): -6.4%

c1ccc(Oc2cccnc2)cc1
inhibition of SARS-CoV-2 cytopathic effect (1 nM): 2.35%
inhibition of SARS-CoV-2 cytopathic effect (8.33 nM): 1.64%
inhibition of SARS-CoV-2 cytopathic effect (100 nM): 1.02%
inhibition of SARS-CoV-2 cytopathic effect (833.33 nM): 2.24%
inhibition of SARS-CoV-2 cytopathic effect (10000 nM): 1.23%

N#C/C(=C\c1ccc(O)c(O)c1)C(N)=O [tyrphostin-AG-99]
inhibition of SARS-CoV-2 cytopathic effect (1 nM): 3.54%
inhibition of SARS-CoV-2 cytopathic effect (8.33 nM): 0.59%
inhibition of SARS-CoV-2 cytopathic effect (100 nM): -0.43%
inhibition of SARS-CoV-2 cytopathic effect (833.33 nM): 3.25%
inhibition of SARS-CoV-2 cytopathic effect (10000 nM): 0.46%

C[C@@H](C1=C(CCN(C)C)Cc2ccccc21)c1ccccn1 (racemic) [dimetindene]
inhibition of SARS-CoV-2 cytopathic effect (1 nM): -0.06%
inhibition of SARS-CoV-2 cytopathic effect (8.33 nM): 0.69%
inhibition of SARS-CoV-2 cytopathic effect (100 nM): 0.085%
inhibition of SARS-CoV-2 cytopathic effect (833.33 nM): 1.68%
inhibition of SARS-CoV-2 cytopathic effect (10000 nM): 1.16%

CC1CCN(C(c2ccc(F)cc2)c2ccc(C(C)C(=O)O)cc2-c2ccc(C(F)(F)F)cc2)CC1 (stereo not given)
inhibition of SARS-CoV-2 cytopathic effect (1 nM): 3.01%
inhibition of SARS-CoV-2 cytopathic effect (8.33 nM): -0.54%
inhibition of SARS-CoV-2 cytopathic effect (100 nM): -0.83%
inhibition of SARS-CoV-2 cytopathic effect (833.33 nM): -0.11%
inhibition of SARS-CoV-2 cytopathic effect (10000 nM): -6.62%

FC(F)c1nc2ccccc2n1-c1nc(N2CCOCC2)nc(N2CCOCC2)n1
inhibition of SARS-CoV-2 cytopathic effect (1 nM): -2.17%
inhibition of SARS-CoV-2 cytopathic effect (8.33 nM): -0.7%
inhibition of SARS-CoV-2 cytopathic effect (100 nM): 0.03%
inhibition of SARS-CoV-2 cytopathic effect (833.33 nM): -2.96%
inhibition of SARS-CoV-2 cytopathic effect (10000 nM): -6.67%

O=C(NCCCNc1nc(Nc2cccc(NC(=O)N3CCCC3)c2)ncc1I)c1cccs1
inhibition of SARS-CoV-2 cytopathic effect (1 nM): -2.02%
inhibition of SARS-CoV-2 cytopathic effect (8.33 nM): -0.75%
inhibition of SARS-CoV-2 cytopathic effect (100 nM): 0.52%
inhibition of SARS-CoV-2 cytopathic effect (833.33 nM): -5.21%
inhibition of SARS-CoV-2 cytopathic effect (10000 nM): -23.3%

C#C[C@]1(O)CC[C@H]2[C@@H]3CCc4cc(O)ccc4[C@H]3CC[C@@]21C
inhibition of SARS-CoV-2 cytopathic effect (1 nM): 0.97%
inhibition of SARS-CoV-2 cytopathic effect (8.33 nM): 0.51%
inhibition of SARS-CoV-2 cytopathic effect (100 nM): 6.67%
inhibition of SARS-CoV-2 cytopathic effect (833.33 nM): 3.6%
inhibition of SARS-CoV-2 cytopathic effect (10000 nM): 7.74%

CCCCCCC[N+](CC)(CC)CCCCc1ccc(Cl)cc1 [clofilium]
inhibition of SARS-CoV-2 cytopathic effect (1 nM): 2.85%
inhibition of SARS-CoV-2 cytopathic effect (8.33 nM): 1.44%
inhibition of SARS-CoV-2 cytopathic effect (100 nM): 1.58%
inhibition of SARS-CoV-2 cytopathic effect (833.33 nM): 1.2%
inhibition of SARS-CoV-2 cytopathic effect (10000 nM): 3.38%

Cc1c(Cc2ccc3ccccc3n2)c2cc(F)ccc2n1CC(=O)O
inhibition of SARS-CoV-2 cytopathic effect (1 nM): 1.64%
inhibition of SARS-CoV-2 cytopathic effect (8.33 nM): -0.1%
inhibition of SARS-CoV-2 cytopathic effect (100 nM): 0.44%
inhibition of SARS-CoV-2 cytopathic effect (833.33 nM): -1.23%
inhibition of SARS-CoV-2 cytopathic effect (10000 nM): -2.21%

CCCC(=O)O[C@]1(C(=O)CCl)[C@@H](C)C[C@H]2[C@@H]3CCC4=CC(=O)C=C[C@]4(C)[C@@]3(F)C(=O)C[C@@]21C [clobetasone-butyrate]
inhibition of SARS-CoV-2 cytopathic effect (1 nM): -0.68%
inhibition of SARS-CoV-2 cytopathic effect (8.33 nM): -1.04%
inhibition of SARS-CoV-2 cytopathic effect (100 nM): -5.39%
inhibition of SARS-CoV-2 cytopathic effect (833.33 nM): -1.94%
inhibition of SARS-CoV-2 cytopathic effect (10000 nM): 0.48%

Cc1ccc(NC(=O)C(C)C)cc1C1CCN(Cc2ccc(Oc3ccc(F)c(F)c3)cc2)CC1
inhibition of SARS-CoV-2 cytopathic effect (1 nM): -0.1%
inhibition of SARS-CoV-2 cytopathic effect (8.33 nM): -1.41%
inhibition of SARS-CoV-2 cytopathic effect (100 nM): -2.07%
inhibition of SARS-CoV-2 cytopathic effect (833.33 nM): -4.89%
inhibition of SARS-CoV-2 cytopathic effect (10000 nM): -10.5%

CC(C)[C@H]1CC[C@H](C(=O)N[C@H](Cc2ccccc2)C(=O)O)CC1 [nateglinide]
inhibition of SARS-CoV-2 cytopathic effect (1 nM): 0.56%
inhibition of SARS-CoV-2 cytopathic effect (8.33 nM): 2.28%
inhibition of SARS-CoV-2 cytopathic effect (100 nM): 0.38%
inhibition of SARS-CoV-2 cytopathic effect (833.33 nM): 1.09%
inhibition of SARS-CoV-2 cytopathic effect (10000 nM): 1.33%

CCOC(=O)c1c(C)[nH]c2ccc3c(c12)CN1CCc2cc(OC)ccc2C1O3 (stereo not given)
inhibition of SARS-CoV-2 cytopathic effect (1 nM): 3.34%
inhibition of SARS-CoV-2 cytopathic effect (8.33 nM): 2.9%
inhibition of SARS-CoV-2 cytopathic effect (100 nM): 2.29%
inhibition of SARS-CoV-2 cytopathic effect (833.33 nM): 3.53%
inhibition of SARS-CoV-2 cytopathic effect (10000 nM): 24.1% (active)

CC(C)N(CCCNC(=O)Nc1ccc(C(C)(C)C)cc1)C[C@H]1O[C@@H](n2ccc3c(N)ncnc32)[C@H](O)[C@@H]1O
inhibition of SARS-CoV-2 cytopathic effect (1 nM): 4.48%
inhibition of SARS-CoV-2 cytopathic effect (8.33 nM): 2.04%
inhibition of SARS-CoV-2 cytopathic effect (100 nM): 4.36%
inhibition of SARS-CoV-2 cytopathic effect (833.33 nM): -0.49%
inhibition of SARS-CoV-2 cytopathic effect (10000 nM): 0.43%
